Assay outcomes: PubChem, National Center for Advancing Translational Sciences (NCATS)
A selection: hits, their analogues and other compounds. The true share with any hit is near 1.3%.
KCNH2 3.1 inh = blocks the human KCNH2 3.1 channel isoform | activity change, % (tested at about 1.8 µM) | actives 0.95% (n = 340,000) | U2OS KCNH2 3.1, thallium flux FluxOr; hits give low values;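 active = maximum activity change below -70%; inconclusive = maximum activity change from -70% to -50%; inactive = maximum activity change above -50%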;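 also: thallium influx rate constant from kinetic fluorescence after stimulation buffer; % is scaled to controls: 0 for no effect and ±100 for the full control effect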
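Normalized rate constant (relative to positive and negative DMSO controls) derived from a 2 min kinetic fluorescence read after stimulation; U2OS cells expressing the 3.1 isoform via virus at 1.77 x 10^8 /mL.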
KCNH2 WT inh = inhibitors of human wildtype KCNH2 potassium channel | Q12809 | U2OS, BacMam KCNH2, thallium flux FluxOr; hits give low values | activity change, % at 1.84 µM | actives 0.37% (n = 340,000);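 active = maximum activity change below -70%; inconclusive = maximum activity change between -70% and -50%; inactive = maximum activity change above -50%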; also: % is scaled to controls: 0 for no effect and ±100 for the full control effect
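U2OS cells transduced with wild-type KCNH2 virus are loaded with FluxOr dye for 45 min, and thallium flux is measured in kinetic reads before and after stimulation buffer. Rate constants are normalized to DMSO controls.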
Rango dissoc inh = prevents RanGTP from dissociating the Rango-importin beta complex; O95149+P62826; Biochemical FRET Rango-importin beta, RanGTP-induced dissociation; Potency, µM (highest dose often 46.1 µM), for the others: at the highest dose activity change, negative = inhibition; actives 0.071% (n = 340,000); AID 540253; also: potency is read from the fitted curve at half-maximal effect; % of control where 0% means no effect; nearly all actives have a fitted effect of over 45% in size
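Compounds preincubate 5 min with complex of recombinant Rango and importin beta in PBS with 1 mM DTT. Ran (0.6 uM) loaded with 2 mM GTP plus 0.2 uM RCC1 starts dissociation; FRET is recorded 45 min later.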
Rango complex inh = inhibitors of Rango-importin beta complex formation | Q14974 | Rango CFP/YFP FRET sensor + importin beta, 45 min | Potency, µM (doses to about 92.2 µM), inactives show at the highest dose inhibition of complex formation | actives 0.031% (n = 340,000);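 also: potency is read from the fitted curve at half-maximal effect; 0% = DMSO wells and 100% = buffer wells lacking importin beta; nearly all actives have a fitted effect of over 15% in size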
Target sequence (Q14974 whole entry, looked up): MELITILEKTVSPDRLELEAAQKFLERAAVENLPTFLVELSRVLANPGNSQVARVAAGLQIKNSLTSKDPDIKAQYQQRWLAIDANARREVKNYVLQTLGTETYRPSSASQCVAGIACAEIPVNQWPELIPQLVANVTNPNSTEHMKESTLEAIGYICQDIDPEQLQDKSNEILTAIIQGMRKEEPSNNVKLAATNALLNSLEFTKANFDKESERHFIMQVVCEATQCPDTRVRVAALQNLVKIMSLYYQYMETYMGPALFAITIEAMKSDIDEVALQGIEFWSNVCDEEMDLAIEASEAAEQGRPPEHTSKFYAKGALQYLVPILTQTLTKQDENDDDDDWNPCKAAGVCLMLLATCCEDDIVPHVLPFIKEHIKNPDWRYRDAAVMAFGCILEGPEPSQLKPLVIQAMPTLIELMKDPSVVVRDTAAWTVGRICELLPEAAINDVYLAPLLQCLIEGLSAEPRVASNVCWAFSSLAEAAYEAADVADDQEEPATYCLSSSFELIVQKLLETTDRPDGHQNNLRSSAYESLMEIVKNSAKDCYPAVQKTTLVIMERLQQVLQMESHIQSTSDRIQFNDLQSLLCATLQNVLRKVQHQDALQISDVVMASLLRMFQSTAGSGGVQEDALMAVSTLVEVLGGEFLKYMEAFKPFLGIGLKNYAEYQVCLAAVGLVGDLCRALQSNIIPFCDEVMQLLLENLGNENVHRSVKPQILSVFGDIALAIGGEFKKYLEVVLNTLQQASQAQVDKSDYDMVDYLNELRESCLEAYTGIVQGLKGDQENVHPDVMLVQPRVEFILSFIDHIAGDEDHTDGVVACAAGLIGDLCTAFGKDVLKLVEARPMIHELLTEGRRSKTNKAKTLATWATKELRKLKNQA
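Inhibition scored from the CFP 486 nm/YFP 530 nm FRET ratio 45 min after adding 0.125 microM importin beta to 50 nM Rango biosensor preincubated 5 min with compound (room temperature, PBS with DTT, Tween-20, BSA). No-importin wells as positive control.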
An asterisk follows results filed as active; ? = inconclusive; . = no result shown. Unless noted, calls follow the shape of the full dose curve.

SMILES	KCNH2 3.1 inh	KCNH2 WT inh	Rango dissoc inh	Rango complex inh
O=C(NCC(O)c1ccc([N+](=O)[O-])cc1)C(c1ccccc1)c1ccccc1 (centres undefined)	-11	3	1%	-1%
CC(=O)c1cccc(Nc2c3c(nc4ccccc24)CCC3)c1	-19	-3	-1%	0%
CCCn1c2ccccc2c2cnn(CC(=O)NC3CCCCC3)c(=O)c21	8	-226*	2%	0%
CN(C)c1ccc(/C=N/NC(=O)c2nnn(-c3nonc3N)c2CN2CCCCCC2)cc1	-38	7	?	?
COc1cc(NC(=O)c2cc(-c3ccccc3)on2)cc(OC)c1OC	3	-4	-10%	0%
O=C(NCCCc1ccccc1)C(=O)NCC1OCCN1S(=O)(=O)c1cc(F)ccc1F (centres undefined)	27	-6	-7%	2%
CCC1S/C(=N/N=C/c2ccco2)N(c2ccc(F)cc2)C1=O (centres undefined)	.	6	6%	-1%
COc1ccc(S(=O)(=O)N2CCCCC2)cc1NS(=O)(=O)c1ccc(CNC(C)=O)cc1	-8	9	-25%	4%
F[B-](F)(F)c1cncc2ccccc12	-2	-4	11%	0%
CC(C)(C)c1ccc(C(=O)NCCCN2CCN(CCCNC(=O)c3ccc(C(C)(C)C)cc3)CC2)cc1	-114*	-6	31%	-4%
COc1ccc(NC(=O)CSc2nc(=O)n(CCN3CCOCC3)c3c2CCCC3)c(OC)c1	-120*	12	-13%	-1%
COc1ccc(-c2ccc(-c3noc(-c4ccccc4)n3)c(OC)n2)cc1	-10	1	2.1µM*	?
CCOC(=O)c1c(N2CCN(c3ccccc3)CC2)cc(C)nc1C	-97*	-48	14%	0%
O=C(Nc1ccc([N+](=O)[O-])cc1)C(c1ccccc1)c1ccccc1	-79*	7	.	.
COc1cccc(CN2CCC(C(=O)Nc3ccc(-c4cccc(C)c4)cc3)CC2)c1O	-95*	-8	0%	2%
CCOC(=O)C1(CCOc2ccccc2)CCN(Cc2ccc(F)c(OC)c2)CC1	?	26	-24%	-4%
COc1ccc2[nH]c3c(c2c1)CCN1C(=O)C(CC(=O)NCc2ccc(OC)c(OC)c2)C[C@H](C(=O)N2CCCCC2)[C@@]31CCc1ccccc1 (some centres undefined)	2	-7	0%	0%
Cc1onc(-c2ccccc2)c1C(=O)Nc1ccc(NC(=O)c2c(-c3ccccc3)noc2C)cc1	-24	-7	-29%	5%
O=C(NCCCNC(=O)c1cc(Cl)ccc1Cl)c1ccccn1	3	-6	-7%	5%
COCc1ccc(CN2CCC(C(=O)Nc3cccc(-c4cscn4)c3)CC2)o1	-2	7	4%	6%
CC(C)CC1C(=O)N(Cc2cn(CCC3OCCCO3)nn2)CCS(=O)(=O)N1Cc1ccc(-c2ccccc2)cc1 (centres undefined)	-9	-6	.	.
CCc1ccc2c(c1)C(c1ccc([N+](=O)[O-])cc1)=NNC(c1ccc(F)cc1)=N2	-32	12	12µM*	?
O=C(CCC1CCN(C(=O)c2cc(C(F)(F)F)ccc2Cl)CC1)NC1CC1	-115*	5	-4%	8%
Cc1ccc(OC(=O)N(C)C[C@@H]2OCc3cn(nn3)CCCC(=O)N([C@@H](C)CO)C[C@H]2C)cc1	-70*	18	.	.
O=C(Nc1cccc2ccccc12)/C(=C\c1cccc([N+](=O)[O-])c1)NC(=O)c1cccs1	-86*	-103*	-17%	?
SMILES	KCNH2 3.1 inh	KCNH2 WT inh	Rango dissoc inh	Rango complex inh
CCOC(=O)C1(CCOc2ccccc2)CCN(Cc2ccc(O)c(OC)c2)CC1	-75*	?	8%	1%
Cc1ccc(CNc2ccc(N3CCOCC3)cc2)cc1	-7	-1	?	0%
O=C(NCc1nnc2c(C(F)(F)F)cc(Cl)cn12)c1ccc2c(c1)OCO2	11	-160*	-2%	-2%
Nc1ccc2c(c1)OCCOCCOCCOCCOCCO2	7	-10	-15%	?
CN(C)c1oc(/C=C/c2ccccc2)nc1C#N	-25	-262*	?	?
Cc1ccccc1CC1(CO)CCCN(C(=O)c2ccoc2)C1 (centres undefined)	-9	7	.	.
COc1cc(C(=O)N2CCN(C3CCCCC3)CC2)cc(OC)c1OC	4	6	-5%	-1%
CC[C@@H](C)C(NC(=O)OC(C)(C)C)c1cn([C@@H](CCCCNC(=O)OC(C)(C)C)C(=O)N2CCN(C(=O)OC(C)(C)C)CC2)nn1 (some centres undefined)	-5	-291*	-7%	1%
O=C(CNC(=S)N(CCCN1CCOCC1)Cc1cccs1)N1CCOCC1	9	5	-11%	4%
Cc1ccc2nc(N(CCN(C)C)C(=O)/C=C/c3cccs3)sc2c1	-101*	-16	1%	?
COc1ccc(CNCCC(c2ccc(F)cc2)c2ccc(OC)cc2)cc1 (centres undefined)	-87*	-133*	1%	5%
CC1CCN(C(=O)C2CCN(S(=O)(=O)c3ccc(-n4cnnn4)cc3)CC2)CC1	14	31	?	-1%
COc1cccc(CNC(=O)C23CN(Cc4ccccc4)CC2C(c2ccc([N+](=O)[O-])cc2)=NO3)c1 (centres undefined)	-102*	-1	-9%	?
CCOC(=O)c1cc(CC)sc1/N=C/C1C(=O)CC(C)(C)CC1=O	-75*	-25	1%	?
Cc1sc2nc(CSc3ccccc3)nc(N3CCC(C(N)=O)CC3)c2c1C	3	.	12%	0%
O=C(NNC(=O)c1cccc2ccccc12)c1cccc(Cl)c1	8	0	-3%	0%
O=C(Nc1ccccn1)c1ccc(Br)s1	-9	3	-3%	-3%
FC(F)(F)c1ccc(NC(=S)NC2CCCCC2)cc1	-15	-3	-6%	1%
Cc1ccc(/C=c2\s/c(=C(/C#N)C(=O)N3CCCC3)n(Cc3ccco3)c2=O)s1	1	0	8.2µM*	?
O=C(Nc1cnccn1)c1ccncc1	-84*	0	11%	0%
CCOC(=O)c1c(CN2CCN(c3ccccc3)CC2)oc2ccc(O)cc12	-16	4	5%	6%
COc1cccc(OCc2cc(C(=O)N3CCN(c4ccccc4OC)CC3)no2)c1	-13	1	19%	6%
CCC(c1nnc(SCCNCCO)n1CCN1CCOCC1)N(C)C (centres undefined)	-177*	-6	-6%	-2%
COc1cc(NC(=O)c2cc3nc(-c4ccccc4)cc(-c4ccccc4)n3n2)cc(OC)c1OC	-73*	-5	0%	1%
OC(CN1CCCCC1)c1ccc2c3c(cccc13)CC2 (centres undefined)	-7	2	12%	-5%
CCCn1ncc(CN2CCC(C(=O)Nc3cccc(-c4cccc(F)c4)c3)CC2)c1C	-85*	?	1%	0%
O=C(NNC(=O)c1ccc(S(=O)(=O)N2CCCCC2)cc1)c1ccc(F)cc1	-23	1	-10%	1%
Cc1cc(C)cc(NC(=O)C(OC(=O)c2ccc(NC(=O)CC#N)cc2)c2ccccc2)c1 (centres undefined)	-24	-27	10%	?
